Source: PubChem BioAssay
Only some compounds are listed: those with a hit (about 21% of all), similar ones and a draw of the others.
Pf growth 96h – P. falciparum growth inhibition at 96 hour, primary screen for plastid delayed-death inhibitors. Potency, µM (titrated, usually from 28.7 µM), hits mostly inhibitors. AID 504834. 6.9% of 320,000 active. P. falciparum luciferase reporter growth, 96 h
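P. falciparum expressing integrated firefly luciferase grown in erythrocytes (2% hematocrit, 0.05% parasitemia final) with compounds for 96 hours at 37 C, 5% CO2. Growth inhibition read as loss of luminescence after adding luciferase detection reagent.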
Shiga inhibitor – Shiga toxin inhibition; Vero cells, Shiga toxin protein synthesis inhibition reporter; inhibition, % at 38.7 µM; 9.2% of 290,000 active; in the data active = inhibition mostly above about 28%, no sharp cut-off; inactive = mostly below about 43%
Pf growth 48h – inhibits P. falciparum growth in the first generation, 48 h | P. falciparum luciferase growth in erythrocytes, 48 h | 5.9% of 310,000 active | Potency, µM (series often up to 28.7 µM), most hits filed as inhibitors
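Cell-based growth assay: transgenic P. falciparum expressing firefly luciferase, cultured in red cells within RPMI 1640 containing 0.5% w/v Albumax, 24 mM bicarbonate and gentamycin. A drop in luciferase activity indicates inhibition.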
Cycloheximide cs – counter-screen for Shiga toxin inhibitors: cycloheximide protein synthesis inhibition | 12% of 300,000 active | max response, % | AID 2314 | cell reporter, cycloheximide protein synthesis inhibition counterscreen; in the data active = max response mostly above about 13%, no sharp cut-off; inactive = mostly below about 14%; also: read at 38.3 µM for the half of the compounds with a filed dose
NS1 function inh – blocks influenza NS1 protein function; 0.4% of 270,000 active; AID 2326; Potency, µM (titrated, usually from 46.1 µM); calls by dose curve; also: actives are rising curves; nearly all actives have a fitted effect of over 50% in size
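A cell-based growth assay was used: compounds that relieve NS1-induced slow growth of budding yeast raise OD600. Assay medium was yeast nitrogen base with ammonium sulphate and -URA supplement, pH 6.0, with 2% galactose.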
Of the large screens only hits and unclear results are named; the others gave an inactive call; ! = a repeat was not active. Unless noted, calls follow the shape of the dose curve; as a rule, active = well fitted inhibition curve with a large enough effect; inconclusive = small, poorly fitted or top-dose-only effect, or another doubt; inactive = no such curve, though single readings can be large or run the other way.

O=S(=O)(c1cc(Cl)ccc1Cl)n1cccn1	Pf growth 96h inconclusive
Cc1ccc2nsnc2c1NS(=O)(=O)c1c(C)ccc2nsnc12	none
COc1ccc(C(=O)NCC(=O)N2CCN(c3ccc(F)cc3)CC2)cc1	none
O=C(COc1ccccc1Cl)NCCc1ccc2c(c1)OCCO2	Shiga inhibitor 58, Cycloheximide cs 42
CCC1CN(C(=O)N2CCC(C(=O)NCCc3ccccc3)CC2)c2ccccc2O1 (centres undefined)	Pf growth 48h inconclusive
O=C(CCNS(=O)(=O)c1ccc(Br)s1)N1CCN(c2ccccc2)CC1	Pf growth 96h 11.7µM
COC(=O)c1cc(NC(=S)N2CCN(C(=O)C3CCCO3)CC2)cc(C(=O)OC)c1 (centres undefined)	none
COc1cccc(C(=O)Nc2cnn(C(C)C)c2)c1	Shiga inhibitor 93.5, Cycloheximide cs 32.0 (no result: NS1 function inh)
NC(=O)CSc1nc2c(sc3ccccc32)c(=O)n1CCCC(=O)NCC1CCCO1 (centres undefined)	Pf growth 96h inconclusive, Pf growth 48h inconclusive
Cc1cccc(C(=O)N2CCc3cc(-c4nc(NC(=O)Cn5nnc6ccccc6c5=O)sc4C)ccc32)c1	NS1 function inh inconclusive
Cc1ccc(C(=O)N2CCN(c3ccc([N+](=O)[O-])cc3-n3cccc3)CC2)cc1	Pf growth 96h inconclusive, Pf growth 48h inconclusive
Cc1ccc(N2C=Nc3ccc(C)c4nc(C)cc2c34)cc1	Pf growth 48h 9.28µM
COc1ccc(-c2csc3ncnc(N4CCN(c5ccccc5OC)CC4)c23)cc1	Pf growth 96h inconclusive, Pf growth 48h 5.86µM
COc1ccc(C(=O)NC(=S)Nc2ccc3c4c(cccc24)CC3)cc1OC	none
O=C(OCc1ccccc1C(F)(F)F)c1cc([N+](=O)[O-])ccc1N1CCOCC1	Pf growth 96h inconclusive, Pf growth 48h inconclusive
Cc1c(C(=O)COC(C)(C)C)[nH]c2ccccc12	Cycloheximide cs 20
C=CCSc1nnc(NC(=O)Cn2cnc3c2c(=O)n(C)c(=O)n3C)s1	Pf growth 96h inconclusive (no result: NS1 function inh)
CN1CCN(c2nc3c(c(=O)n(C)c(=O)n3C)n2Cc2cccc3ccccc23)CC1	Pf growth 48h 10µM, NS1 function inh inconclusive (no result: Pf growth 96h)
Oc1ccc(/C=N/N2CCCCC2)c(O)c1	Shiga inhibitor 107, Cycloheximide cs 49
Cn1c(N=Nc2ccc(N3CCOCC3)cc2)[n+](C)c2ccccc21	Shiga inhibitor 94, Cycloheximide cs 48
COc1cccc(OCc2cc(/C=N/NC(=O)c3ccn[nH]3)ccc2OC)c1	Shiga inhibitor 71, Cycloheximide cs 50
Cc1cc(N2CCN(c3ccccc3)CC2)n2nnnc2n1	none
CCc1cc2c(=O)n(CCC(C)C)c(=S)[nH]c2s1	none (no result: NS1 function inh)
O=C(Nc1ccc(S(=O)(=O)Nc2ncccn2)cc1)c1ccccc1Br	none
CC1CC(C)CN(C(=O)CNC(=O)c2ccc3ccccc3c2)C1 (centres undefined)	Cycloheximide cs 18.5
CC(C)CCOC(=O)C(C)Sc1n[nH]c(=O)[nH]c1=O (centres undefined)	none
Nc1ccc(C(=O)NCC(=O)O)cc1	Pf growth 96h 9.3µM!, Pf growth 48h 12µM! (no result: Shiga inhibitor, Cycloheximide cs, NS1 function inh)
COc1cc(CN2CC(=O)N(c3ccccc3Cl)C2=S)cc(OC)c1OC	Pf growth 48h 5.9µM
Cc1ccc(NC(=O)c2cc(N3C(=O)C=CC3=O)ccc2Cl)cc1C	none
CC(C)CC(NC(N)=O)C(=O)NCc1ccccc1Cl (centres undefined)	Cycloheximide cs 35 (no result: NS1 function inh)
COc1cccc(C(=O)Nc2ccccc2)c1	Shiga inhibitor 63.9, Cycloheximide cs 35.3 (no result: Pf growth 96h)
Cc1cccc(S(=O)(=O)Nc2ccc3c(c2)OCCO3)c1	none
COc1cc2ccccc2cc1C(=O)Nc1ccc(Cl)cn1	Cycloheximide cs 15.6 (no result: Shiga inhibitor)
Cc1cc(Br)cc(C)c1OCC(=O)NNC(=O)c1cccs1	Pf growth 96h 12µM
CCOC(=O)C1CCCN(C(=O)CN2C(=O)C(CC)Oc3ccc(C)cc32)C1 (centres undefined)	Pf growth 96h 13µM
CCc1ccc(NC(=O)[C@H](Cc2ccccc2)NC(=O)C2CCN(C(=O)[C@@H](N)CC(C)C)CC2)cc1	Pf growth 96h inconclusive, Pf growth 48h inconclusive
CCOC(=O)c1c(C)n(-c2ccc(OC)cc2)c2ccc(O)c(CN(C)C)c12	Pf growth 96h 7.4µM, Pf growth 48h inconclusive
CCOCCN1CCN(c2c3c(nc4cc(-c5ccc(F)cc5)nn24)CCC3)CC1	Pf growth 48h inconclusive
O=C(NNC(=O)c1cc(Br)c(Br)s1)c1csc(N2CCOCC2)n1	Pf growth 48h inconclusive (no result: Shiga inhibitor, Cycloheximide cs, NS1 function inh)
COC(=O)c1ccc(COc2ccc(F)cc2)o1	Pf growth 96h inconclusive, Shiga inhibitor 53, Cycloheximide cs 28
O=C(COc1ccccc1[N+](=O)[O-])N1CCN(S(=O)(=O)c2ccccc2)CC1	none
COc1cc(C(=O)NCc2ncccc2C)ccc1OC1CCN(C(C)=O)CC1	Pf growth 96h 14.7µM
O=C(O)c1csc(-c2cccs2)n1	none (no result: NS1 function inh)
COc1ccccc1CC(=O)Nc1ccc(NC(=O)c2cccs2)cc1	Pf growth 96h inconclusive
O=C(CN1CCOCC1)N/N=C/C=C/c1ccccc1	Cycloheximide cs 25.2 (no result: NS1 function inh)
C=CCNC(=S)N1CCN(c2cccc(C(F)(F)F)c2)CC1	Pf growth 96h inconclusive, Cycloheximide cs 45.9
O=C(CSCc1ccc(F)cc1)Nc1ccc(F)cc1	Pf growth 96h 6.57µM
CCC1CCCCN1CCCNC(=O)COc1cc(=O)n(C)c2ccccc12 (centres undefined)	none
O=C(CSCc1nc2ccccc2[nH]1)Nc1ccc2ccccc2c1	Pf growth 96h inconclusive
N#C/C(=C\c1ccc(C(=O)O)cc1)c1ccccn1	none (no result: NS1 function inh)
Cc1cc(C)c(S(=O)(=O)NCC23C=CC(O2)C2C(=O)N(c4ccccc4)C(=O)C23)c(C)c1 (centres undefined)	none
Cc1nc(Cl)cc(CS(=O)(=O)c2ccc(Cl)cc2)n1	none (no result: NS1 function inh)
CC1(C)O[C@H]2C[C@@H]3[C@H]4CCC5=CC(=O)CC[C@@]5(C)[C@]4(F)[C@@H](O)C[C@@]3(C)[C@@]2(C(=O)CCl)O1	Pf growth 96h 4.1µM, Pf growth 48h 5.1µM (no result: Shiga inhibitor, Cycloheximide cs, NS1 function inh)
O=C(NN=C1CCCC1)c1ccc(O)cc1	Pf growth 96h inconclusive, Shiga inhibitor 42, Cycloheximide cs 30
COc1ccc2nc(N/C(N)=N/C(=S)Nc3ccccc3)nc(C)c2c1	Shiga inhibitor 69.0, Pf growth 48h inconclusive, Cycloheximide cs 23.9 (no result: NS1 function inh)
O=c1[nH]c2ccccc2c2nc(-c3cccc(S(=O)(=O)N4CCCC4)c3)nn12	Pf growth 96h inconclusive
CC(=O)Nc1ccc(C)c([N+](=O)[O-])c1	none
Cc1cc(C(=O)N/N=C2/CC(C)CC(C)(C)C2)c(C)o1 (centres undefined)	Shiga inhibitor 77, Cycloheximide cs 31
Cc1cccc(-n2nnnc2SCC(=O)Nc2cccc(S(N)(=O)=O)c2)c1	Pf growth 96h inconclusive
COc1ccccc1CNC(=O)c1cc(-c2ccccc2C)nn1CC1CC(c2cccnc2)=NO1 (centres undefined)	Pf growth 96h 4.65µM, Pf growth 48h inconclusive (no result: Shiga inhibitor, Cycloheximide cs, NS1 function inh)
COc1cc2[nH]c(=S)n(Cc3ccccc3)c(=O)c2cc1OC	Pf growth 48h inconclusive
CCn1cc([N+](=O)[O-])c(C(=O)N2N=C(c3ccc(OC)cc3OC)CC2c2ccccc2O)n1 (centres undefined)	Pf growth 96h 10.4µM, Pf growth 48h inconclusive
CSc1ccc(NC(=O)Nc2cccn(Cc3ccccc3)c2=O)cc1	Shiga inhibitor 63.5, Cycloheximide cs 28.9
CNC(=O)c1nnsc1S(=O)c1ccc(Cl)cc1 (centres undefined)	Pf growth 96h inconclusive, Shiga inhibitor 98, Pf growth 48h 15µM, Cycloheximide cs 55 (no result: NS1 function inh)
